# A number with no mark means an inactive call. The source made the active and inactive calls. Calls follow the shape of the dose curve; as a rule, active = well fitted curve in the direction sought with a large enough effect in the repeat runs; inconclusive = weak or mixed curves; inactive = flat fitted curve, though single readings scatter. Positions of bridges follow the written chain, without caps; N, C: chain ends. Non-standard residues stand in square brackets, D forms with d. Residues, ends and D or L forms follow the SMILES beside them. hArg = N=C(N)NCCCC[C@H](N)C(=O)O; Mpa = O=C(O)CCS
# Test: qHTS assay to test for compound auto fluorescence at 590 nm (red) in HepG2 cell free culture (AID 720684)
# Conditions: cell-free medium autofluorescence, red 540/590 nm; series mostly up to 91.3 µM; fluorescence, % of Rose Bengal: at the top concentration
# From the text: U.S. Tox21 Program National Center for Advancing Translational Sciences [NCATS] NIH Chemical Genomics Center [NCGC] U.S. Environmental Protection Agency [EPA] National Institutes of Environmental Health Sciences [NIEHS] National Toxicology Program [NTP] U.S. Food and Drug Administration [FDA] Tox21 Assay Overview: Compound auto fluorescence often interferes with screening of the compound library against various biological targets and signaling pathways. Some of these compounds may have fluorophoric properties. Such properties may interfere with the assay outputs resulting in false positives and/or negatives. To decrease such complications and ensure the compound activities are relevant in terms of biological response, the Tox21 10K compound library was screened for auto fluorescence. From the fluorophores used as reporter signals in our screening assays, the auto fluorescence equivalencies of compounds against three fluorophores have been evaluated: Triamterene, Fluorescein and Rose Bengal sodium for blue, green and red fluorescence, respectively. The fluorescence intensities were measured using Excitation/Emission wavelengths at 405/460nm, 485/535nm and 540/590nm for blue, green and red labels, respectively. This assay includes the red fluorescence data.
# Tox21 Assay Protocol Summary: 5 uL of culture medium (MEM containing 10% FBS) per well was dispensed into black wall/clear bottom 1536-well plates using a Multidrop Combi Dispenser (ThermoFisher Scientific, Waltham, MA). After 23 nL compound or DMSO vehicle was transferred into assay plate by a pintool work station (Kalypsys, San Diego, CA), fluorescence intensities in the assay plates were measured by an Envision (PerkinElmer, Shelton, CT) plate reader using three labels for measuring blue, green and red fluorescence at […] 460, 535 and 590nm respectively.
# % is scaled to controls: 0 for no effect and ±100 for the full control effect.
Compound,"fluorescence, % of Rose Bengal",outcome
O=NN(CCCl)C(=O)NC1CCCCC1,-0.138% [at 46 µM],
NC(=O)[C@@H]1CSSCCC(=O)N[C@@H](CCCCN=C(N)N)C(=O)NCC(=O)N[C@@H](CC(=O)O)C(=O)N[C@@H](Cc2c[nH]c3ccccc23)C(=O)N2CCC[C@H]2C(=O)N1 ([Mpa][hArg]GDWPC-NH2; disulfide 1-7),-0.0041% [at 46 µM],
O=C(O)CCCCCC(=O)O,0.0124%,
Cc1ccnc(N)c1,0.0725%,
CC(=O)OC(C)=O,-0.212% [at 95.7 µM],
Cc1ccc(N)cc1S(=O)(=O)O,0.142%,
Cc1cc(-c2ccccc2)nnc1NCCN1CCOCC1,-0.242% [at 46 µM],
CC1=NN(c2ccc(S(=O)(=O)O)cc2)C(=O)C1,0.0493%,
C[Si]1(C)O[Si](C)(C)O[Si](C)(C)O[Si](C)(C)O[Si](C)(C)O1,0.077%,
CC(C)COC(=O)c1ccccc1,0.0766%,
Cc1ccc2c(c1)C(=O)c1ccccc1C2=O,0.0156%,
CN(C)CCCCl,0.0209% [at 95.7 µM],
O=[N+]([O-])c1c(Cl)cc(Cl)cc1Cl,-0.251%,
CC1OCCC1=O (stereo not given),0.0038%,
CC(N)CCCC(C)(C)O (stereo not given),0.0391% [at 46 µM],
CO/N=C(/C(=O)N[C@@H]1C(=O)N2C(C(=O)[O-])=C(C[n+]3ccn4ncccc43)CS[C@H]12)c1nsc(N)n1,,inactive
C=CC(=O)CCCCC,0.0023% [at 95.7 µM],
CC1CC(=O)CC(C)(C)C1 (stereo not given),0.0075%,
CC(C)OC(=O)CCC(=O)OC(C)C,0.0283%,
CCO,0.0267% [at 95.7 µM],

Compound,"fluorescence, % of Rose Bengal",outcome
CCc1occc(=O)c1O,-0.117%,
O=C(O)[C@H](O)c1ccccc1,-0.0142% [at 46 µM],
OCC(O)CN1CCN(c2ccccc2)CC1 (stereo not given),-0.0319% [at 46 µM],
Cc1ccc(C(C)NC(=O)[C@@H](NC(=O)OC(C)C)C(C)C)cc1 (stereo not given in full),-0.0376%,
CCCCCc1cccc(=O)o1,0.0693%,
O=C(NCN1CCOCC1)c1cnccn1,0.0451% [at 46 µM],
CC1(C)Oc2ccc(C#N)cc2[C@@H](N2CCCC2=O)[C@@H]1O,,inactive
C=CCSSCCC,0.073%,
COS(=O)(=O)O,-0.0055%,
O=C1c2ccccc2C(=O)c2cc(Cl)ccc21,-0.0228% [at 3.72 µM],
CC(=O)c1cc(C)oc1C,0.0387% [at 95.7 µM],
CC(=O)C(C)O (stereo not given),0.513%,
CN1C[C@@H]2C[C@H]1CN2c1cc2c(cc1F)c(=O)c(C(=O)O)cn2C1CC1,0.348% [at 46 µM],
CC(=O)CCc1ccc(OC(C)=O)cc1,0%,
CN(C)CCN(C)CCO,-0.34%,
CCC/C=C(\C=O)CC,-0.0199%,
CC(S)C(C)S (stereo not given),0.0808% [at 95.7 µM],
C=C(C)C1CC=C(C)C(=O)C1 (stereo not given),0.326%,
CCCSSCCC,-0.0727%,
C=Cc1ccc(C(C)(C)C)cc1,0.0504%,
